Assay outcomes as filed in PubChem BioAssay.
FH mod: Identification of activators of human fumarate hydratase by quantitative high-throughput screening; AID 1347055, 2019; 54,000 tested, 0.22% active; Fumarate hydratase, mitochondrial (Homo sapiens), P07954; Potency, µM (series often up to 79.9 µM), most hits filed as inhibitors; FH coupled MDH/diaphorase resazurin fluorescence, 15 min; note: the screen sought activators but most active calls are inhibition curves; nearly all actives have a fitted effect of over 45% in size
B2AR arrestin ag: beta-arrestin recruitment by human beta2-adrenergic receptor ligands | P07550 | Potency, µM (series often up to 46.1 µM), hits mostly activators | AID 1347077 | 44,000 tested, under 10 active | HTLA Tango cells, beta-arrestin recruitment, luciferase luminescence, 18 h
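Ligand-induced beta-arrestin recruitment to recombinant beta2-AR is measured via a tTA-driven luciferase reporter in Tango cells after 18 hr compound exposure at 37 degrees C. Concentrations span up to 46 microM.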
TSG101-PTAP inh: inhibitors of HIV-1 PTAP binding to human TSG101, validation; Potency, µM (top dose mostly 115 µM), usual class: inhibitors; Q99816; Fluorescence polarization, FITC-PTAP peptide/Tsg101, 20 min; 44,000 tested, under 10 active
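The Tsg101 binding domain, at 10 uM final, is mixed with compound and a FITC peptide bearing the PTAP motif (50 nM final). After 20 min at r.t., polarization is measured; actives defined by CRC class, efficacy cut-off 60% inhibition.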
DRV1 agonist: activates human resolvin D1 receptor GPR32; O75388; 48,000 tested, 2.5% active; AID 1346428; activation, % at 76.9 µM; CHO-K1 GPR32 beta-arrestin PathHunter luminescence, 90 min; zero percent set by DMSO-only wells;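 active = activation of at least 60% and not above a set upper limit, about 1 call in 100 departs from these limits; inconclusive = activation of 40% to 60%, or above that upper limit; inactive = activation under 40%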
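Agonism was scored as beta-arrestin recruitment to ProLink-fused GPR32 in stably transfected CHO-K1 cells, giving a chemiluminescent beta-Gal signal; compounds were incubated 90 min at 37 °C.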
GALK inhibitor: inhibits human galactokinase; AID 1347072; recombinant GALK, Kinase-Glo ATP luminescence, 1 h; Potency, µM (titrated, usually from 57.5 µM), usual class: inhibitors; P51570; 44,000 tested, under 10 active
Target sequence (P51570 whole entry, looked up): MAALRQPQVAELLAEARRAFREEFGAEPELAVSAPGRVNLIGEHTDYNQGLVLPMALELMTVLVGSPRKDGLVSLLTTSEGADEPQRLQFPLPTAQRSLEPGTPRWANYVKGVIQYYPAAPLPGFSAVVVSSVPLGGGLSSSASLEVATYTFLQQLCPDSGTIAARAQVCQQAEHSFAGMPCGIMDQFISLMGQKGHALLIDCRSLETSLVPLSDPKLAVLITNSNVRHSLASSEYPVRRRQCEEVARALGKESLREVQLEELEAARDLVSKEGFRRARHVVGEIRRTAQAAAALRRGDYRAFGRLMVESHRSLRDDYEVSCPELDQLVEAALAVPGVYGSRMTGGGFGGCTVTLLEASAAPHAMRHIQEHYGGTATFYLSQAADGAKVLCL
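5 nM GALK; 35 uM ATP; 100 uM D-galactose; 20 mM HEPES pH 8.0, 5 mM MgCl2, 60 mM NaCl, 1 mM DTT, 0.01% BSA; 1 h RT; Kinase-Glo Plus luminescence.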
GALC G270D act: raises human GALC G270D mutant activity in cells. Potency, µM (doses to about 57.5 µM), most hits filed as activators. 145M-Twi-hGALC-G270D cells (Twitcher mouse brain line with human GALC G270D), HMU-beta-Gal fluorescence, 48 h. AID 1159614. P54803. 45,000 tested, 0.1% active; note: nearly all actives have a fitted effect of over 65% in size
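Mutant human GALC (G270D), stably expressed in a Twitcher mouse brain cell line lacking endogenous GALC, is measured in live-treated cells via 6-hexadecanoylamino-4-methylumbelliferyl-β-galactoside hydrolysis (0.1 mM final, pH 5.2) with fluorescent detection.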
A number is an active result; – = inactive; ? = inconclusive; · = not tested or not shown; ! = a repeat was not active; [ ] = another dose, or the depositor's remark. A selection: hits, their analogues and other compounds. The true share with any hit is near 2.8%. Unless noted, calls come from the whole dose curve; as a rule, active = well fitted curve in the direction sought with a large enough effect; inconclusive = small, poorly fitted or top-dose-only effect, or another doubt; inactive = no such curve, though single readings can be large; an effect the other way counts as inactive or inconclusive.

SMILES	FH mod	B2AR arrestin ag	TSG101-PTAP inh	DRV1 agonist	GALK inhibitor	GALC G270D act
Cc1ccc(CSc2nc3ccc(NC(=O)COc4ccc(F)cc4)cc3s2)cc1	–	–	–	88	–	–
C[C@H]1[C@H](C)CC[C@]2(C(=O)O)CC[C@]3(C)C(=CCC4[C@@]5(C)C[C@@H](O)[C@H](O)C(C)(C)C5CC[C@]43C)[C@H]12 (some centres undefined)	–	·	·	·	·	·
CCOc1cc(C(=O)Nc2ccc(NC(=O)c3cc4ccccc4o3)c(OC)c2)cc(OCC)c1OCC	–	–	–	105.2	–	–
CC(C)NCC(O)c1ccc2ccccc2c1 (centres undefined)	–	·	·	68	·	–
O=C(Nc1ncc(SCCN2CCCC2)s1)C1(c2ccc(S(=O)(=O)C3CC3)cc2)CC1C1CCCCC1 (centres undefined)	–	·	·	·	·	·
CC[C@@H](O)C[C@@H]1C(C)=C[C@@H]2CCCC[C@@H]2[C@@]1(C)C(=O)O	–	·	·	·	·	·
CSc1ccc(C(=O)N[C@@H]2CCCC[C@@H]2NC(=O)CNC(=O)c2cc(C(F)(F)F)ccc2NC(=O)NC(C)C)cc1	–	·	·	·	·	·
O=C(CSc1cn(CCNC(=O)c2c(F)cccc2F)c2ccccc12)Nc1ccc2c(c1)OCCO2	–	–	–	68.5	–	–
COc1cc(NC(=O)c2cc(Cl)c(OC)c(Cl)c2)ccc1NC(=O)c1cc2ccccc2o1	–	–	–	–	–	–
CC1=C(C(=O)OCC2CCCCC2)C(c2ccc(F)cc2F)CC(=O)N1 (centres undefined)	–	–	–	–	–	–
C[C@@H]1O[C@@H](O[C@H]2[C@H](OC(=O)[C@]34CCC(C)(C)C[C@H]3C3=CCC5[C@@]6(C)C[C@@H](O)[C@@H](O[C@@H]7O[C@H](CO)[C@@H](O)[C@H](O)[C@H]7O)[C@@](C)(CO)C6[C@H](O)C[C@@]5(C)[C@]3(C)CC4)OC[C@H](O)[C@@H]2O)[C@H](O)[C@H](O[C@@H]2OC[C@](O)(CO)[C@H]2O)[C@H]1O[C@@H]1OC[C@@H](O)[C@H](O[C@H]2O[C@H](C)[C@@H](O)[C@H](O)[C@@H]2O)[C@H]1O (some centres undefined)	–[13.5 µM]	·	·	·	·	·
CCOc1ccccc1N1CC(c2nc3ccccc3n2CCCOc2ccc(OC)cc2)CC1=O (centres undefined)	–	–	–	–	–	–
CCC(C)n1c(=N)c(C(=O)NC2CCCCC2)cc2c(=O)n3cc(C)ccc3nc21 (centres undefined)	–	–	–	–	–	32µM
CCc1ccccc1NS(=O)(=O)c1ccc2[nH]cc(C(=O)NC3CCCC3)c(=O)c2c1	?	–	–	106	–	–
Cc1cn(C2C[C@H](O)[C@@H](CO)O2)c(=O)[nH]c1=O (some centres undefined)	–	·	·	·	·	·
CC(=O)c1ccc(NC(=O)C2CCC(CNS(=O)(=O)c3cccs3)CC2)cc1 (centres undefined)	–	–	–	108	–	–
CCOC(=O)CSc1nc2ccc(NC(=O)c3cccc(F)c3)cc2s1	–	–	–	73	–	–
CCCCn1c(=N)n(CCOc2ccccc2OC)c2ccccc21	–	–	–	64.5	–	–
O=C1NCc2nc3ccccc3c(=O)n2C1Cc1c[nH]c2ccccc12 (centres undefined)	–	·	·	·	·	·
CC(=O)Nc1cccc(-c2nnc(SCC(=O)c3ccc([N+](=O)[O-])cc3)o2)c1	–	–	–	?	–	–
CCN(CCCNC(=O)c1cc2c(=O)n(C)c3ccccc3c2s1)Cc1ccccc1	–	–	–	–	–	–
O=S(=O)(Nc1nc2n(n1)C(c1ccc(F)cc1)C=C(c1ccc(Cl)cc1)N2)c1ccccc1 (centres undefined)	–	–	–	94.8	–	–
O=C(Nc1cccc(C(F)(F)F)c1)Nc1cccs1	–	–	–	?	–	–
CC(C)n1c(=N)c(C(=O)NCc2cccnc2)cc2c(=O)n3ccccc3nc21	–	–	–	–	–	4µM
C=CCC1=C[C@]2(OC)[C@H](C)[C@@H](c3ccc4c(c3)OCO4)O[C@]2(OC)CC1=O	–	·	·	·	·	·
SMILES	FH mod	B2AR arrestin ag	TSG101-PTAP inh	DRV1 agonist	GALK inhibitor	GALC G270D act
CCN(CCCNC(=O)c1cc2c(=O)n(C)c3ccccc3c2s1)c1ccccc1	–	–	–	70.3	–	–
CC(=O)Nc1ccc(NS(=O)(=O)c2ccc3[nH]c4c(c3c2)CCCCC4)cc1	?	–	–	80.0	–	–
COc1ccc(Cl)cc1N(C)C(=O)C(=O)Nc1ccc2nc3n(c(=O)c2c1)CCCCC3	–	–	–	80	–	–
Cc1cc(C)cc(NC(=O)Cn2nnc(C(=O)Nc3cc(C)cc(C)c3)c2N)c1	–	–	–	83.6	–	–
O=C1CCC(c2ccccc2)(C2CCN(Cc3ccc(I)cc3)CC2)C(=O)N1 (centres undefined)	–	·	·	·	·	·
CC1=C(C(=O)OCc2ccc(C)cc2)C(c2ccccc2F)CC(=O)N1 (centres undefined)	–	–	–	67	–	–
Cc1ccc(S(=O)(=O)Nc2nc3n(n2)C(c2ccccc2Cl)C=C(c2ccccc2)N3)cc1 (centres undefined)	–	–	–	?	–	–
Cc1oc(-c2cccc(Cl)c2)nc1CN1CCCC(C(=O)NCc2ccc(F)cc2)C1 (centres undefined)	–	–	–	70	–	–
CC(C)c1ccc(NC(=O)C2(C)Cc3ccccc3C(=O)O2)cc1 (centres undefined)	–	–	–	79	–	–
COC(=O)[C@]1(Cc2ccc(O)c(CC=C(C)C)c2)OC(=O)C(O)=C1c1ccc(O)cc1	–	·	·	·	·	·
CC(C)c1ccc(NS(=O)(=O)c2ccc3nc(-c4ccccc4)[nH]c3c2)cc1	–	–	–	110	–	–
CC(C)=CCc1cc(C(O)C2NC(=O)CNC(=O)C(Cc3c[nH]c4ccccc34)NC(=O)C3CCCN3C(=O)CNC(=O)C(C(C)C)NC(=O)CNC2=O)ccc1O (centres undefined)	–	·	·	·	·	·
CCN=C1N[C@@H]2[C@@H](O)[C@H](O)[C@@H](CO)O[C@@H]2S1	–	·	·	·	·	·
O=C(/C=C/c1ccc2ccccc2n1)c1ccncc1	–	·	·	·	·	·
COCCCn1c(=N)c(C(=O)NC2CCCC2)cc2c(=O)n3cccc(C)c3nc21	–	–	–	–	–	25µM
O=C(NC1CCCC1)c1c[nH]c2ccc(S(=O)(=O)Nc3cccc(C(F)(F)F)c3)cc2c1=O	?	–	–	82	–	–
CCN(CCCNC(=O)c1cc2c(Cl)nc3ccccc3c2s1)Cc1ccccc1	?	–	–	95.3	–	–
CC1(C)CC[C@]2(CO[C@@H]3O[C@H](CO)[C@@H](O)[C@H](O)[C@H]3O)[C@@H](O)C[C@]3(C)C(=CCC4[C@@]5(C)CC[C@H](O[C@@H]6O[C@H](CO[C@@H]7O[C@H](CO[C@@H]8OC[C@@H](O)[C@H](O)[C@H]8O)[C@@H](O)[C@H](O)[C@H]7O)[C@@H](O)[C@H](O)[C@H]6O)C(C)(C)C5CC[C@]43C)[C@@H]2C1 (some centres undefined)	–	·	·	·	·	·
COc1c(Cl)cc(C(=O)Nc2cccc(-c3nc4ccccc4[nH]3)c2)cc1Cl	–	–	–	106	–	–
Cc1cccc(OCC(=O)Nc2ccc3nc(Nc4cccc(C(F)(F)F)c4)cc(C)c3c2)c1	–	–	–	76	–	–
O=C(COc1ccc(F)cc1)Nc1ccc2nc(SCCOc3ccccc3)sc2c1	–	–	–	–	–	–
CO[C@@]1(NC(=O)CSCC#N)C(=O)N2C(C(=O)O)=C(CSc3nnnn3C)CS[C@@H]21	–	·	·	64!	·	–
